Results as given in PubChem BioAssay (NCATS).
Several values for one entry are separate records, joined by “and”; a condition that tells them apart may be missing. Equal entries are not always repeated. Results filed as inconclusive are left out. Activity calls are given as the source filed them. Unless noted, calls follow the shape of the dose curve; as a rule, active = well fitted curve in the direction sought with a large enough effect; inconclusive = small, poorly fitted or top-dose-only effect, or another doubt; inactive = no such curve, though single readings can be large; an effect the other way counts as inactive or inconclusive.

How the values were obtained:
[1] = Cell Viability - Jurkat (AID 426;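 active = dose-dependent loss of cell ATP signal giving a full or clear fitted curve, ranked by lower potency value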;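 also: potency is read from the fitted curve at half-maximal effect; cells exposed to compound for 40 hours at 37 °C before ATP read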); conditions: qHTS
Procedure, shortened: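 Jurkat (Clone E6-1) cells, 5000/well in complete medium, exposed to compounds for 40 hr at 37C; intracellular ATP measured by CellTiter-Glo luminescence after 20 min at room temperature. AC50 from Hill fits.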

[2] = Cell Viability - Hek293 (AID 427;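 active = compounds whose dose-response curve shows a full or clear partial loss of cell viability, called from curve shape rather than a numeric limit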;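 also: potency is read from the fitted curve at half-maximal effect; cells exposed to compound for 40 hours at 37 °C before reading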); conditions: qHTS
Procedure, shortened: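 AC50 values derive from Hill-modelled concentration-response of ATP-based luminescence, normalized between DMSO-only and 100 uM tamoxifen controls. Cells were exposed in complete culture medium for 40 hr at 37 °C before detection.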

[3] = Cell Viability - SK-N-SH (AID 435; calls by dose curve;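 also: potency is read from the fitted curve at half-maximal effect; compound exposure lasted 40 h at 37 °C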); conditions: SK-N-SH neuroblastoma cell viability qHTS
Procedure, shortened: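 Cells seeded at 1500 per well and incubated 5 hr at 37 °C. Compound added, then 40 hr at 37 °C. CellTiter-Glo added, 20 min at room temperature, luminescence read.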

[4] = Cell Viability - SH-SY5Y (AID 544); conditions: SH-SY5Y neuroblastoma cell viability; viability change, negative = cytotoxic: at 92.2 µM (top of the series);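 also: 0% = DMSO alone and -100% = 100 µM tamoxifen; nearly all actives have a fitted effect of over 55% in size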
Procedure, shortened: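 SH-SY5Y human neuroblastoma cells (1500/well) incubated 5 h, then compound-treated 40 h at 37 °C in complete medium. Viability read as intracellular ATP by CellTiter-Glo luminescence after 20 min; AC50 from Hill-equation fits of qHTS concentration-response.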

[5] = target: Cytochrome P450 3A4 (Homo sapiens) (UniProt P08684); test: qHTS Assay for Inhibitors and Substrates of Cytochrome P450 3A4 (AID 884); conditions: recombinant CYP3A4, Luciferin-PPXE luminescence; series mostly up to 57.1 µM; also: % is scaled to controls: 0 for no effect and ±100 for the full control effect; nearly all actives have a fitted effect of over 50% in size
Procedure, shortened: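 20 nM human CYP3A4 with 25 uM Luciferin-PPXE (at KM) in 200 mM KPO4, preincubated 10 min with compound; NADPH regeneration started a 60 min RT reaction. Luciferin detected by luminescence, normalized to 57 uM ketoconazole as full inhibition.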

[6] = Cell Viability - LYMP2-015 (AID 971); conditions: LYMP2-015 lymphoblastoid cell viability; series mostly up to 92.2 µM;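 also: 0% = DMSO only and full effect = 92 µM tetraoctylammonium bromide; nearly all actives have a fitted effect of over 55% in size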
Procedure, shortened: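 LYMP2-015 human lymphoblastoid cells (2500/well) in complete medium, compound-treated 24 h at 37 C; viability read as cellular ATP by CellTiter-Glo luminescence after 30 min at room temperature. AC50 from Hill-equation fits of qHTS concentration-response data.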

[7] = Cell Viability - LYMP2-010 (AID 981); conditions: LYMP2-010 lymphoblastoid cell viability, qHTS; series mostly up to 92.2 µM;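 also: cells exposed to compound for 24 hours at 37 °C; % is scaled to controls: 0 for no effect and ±100 for the full control effect; nearly all actives have a fitted effect of over 55% in size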
Procedure, shortened: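 Human lymphoblastoid LYMP2-010 cells (2500/well) treated 24 h at 37 C in complete medium; viability read as intracellular ATP by CellTiter-Glo luminescence. AC50 from Hill fits of concentration-response data; tetraoctylammonium bromide positive control.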

[8] = target: Glucocorticoid receptor (Homo sapiens) (UniProt P04150); test: qHTS assay for small molecule agonists of glucocorticoid receptor signaling (AID 588532; active = well fitted curve in the direction sought with a large enough effect in the signal ratio, with a control signal flat; the % refers to the signal ratio;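 also: 100% = dexamethasone at 0.1 µM and 0% = DMSO only wells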); conditions: HeLa MMTV-bla, beta-lactamase ratio, agonist, 18 h; stronger effect = higher value; percent of dexamethasone control, DMSO zero
Procedure, shortened: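 Stimulation of a glucocorticoid response element-driven beta-lactamase gene was measured in HeLa cells. Responses were scaled between DMSO basal and 0.1 uM dexamethasone, then fitted for half-maximal stimulation.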

[9] = qHTS assay for small molecule agonists of retinoid X receptor alpha signaling (AID 588544); conditions: HEK293T RXRa-UAS-bla, beta-lactamase reporter, 18 h; 530 nm emission
[10] = target: Thyroid hormone receptor beta (Homo sapiens) (UniProt P10828); test: qHTS assay for small molecule agonists of thyroid hormone receptor beta signaling (AID 588545; calls by dose curve); conditions: TR-UAS-bla GripTite HEK 293, beta-lactamase ratio, agonist mode, 18 h; series mostly up to 76.7 µM
Procedure, shortened: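 HEK 293 TR-UAS-bla; agonist mode; 18 hrs, 37 C; CCF4, ex 405/em 460 and 530 nm; norm. T3 10 nM = 100%, DMSO = 0%; Hill fit → EC50, efficacy.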

[11] = target: Voltage-gated inwardly rectifying potassium channel KCNH2 (Homo sapiens) (UniProt Q12809); test: qHTS Assay for Small Molecule Inhibitors of the Human hERG Channel Activity (AID 588834); conditions: U2OS BacMam hERG, FluxOR thallium flux fluorescence; series mostly up to 92.2 µM;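 also: top concentration of the series differs between compounds; % is scaled to controls: 0 for no effect and ±100 for the full control effect; lower thallium flux fluorescence means stronger hERG block; nearly all actives have a fitted effect of over 50% in size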
Procedure, shortened: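 Measured: FluxOR fluorescence after thallium stimulation in U2OS cells transduced with hERG by baculovirus. Compounds pre-incubated around 10 min; medium Opti-MEM with 2% FCS. AC50 from Hill equation.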

[12] = target: Nuclear receptor ROR-gamma (Homo sapiens) (UniProt P51449); test: qHTS assay for small molecule antagonists of the retinoid-related orphan receptor gamma (ROR-gamma) signaling pathway (AID 651802); conditions: ROR-gamma antagonist cell reporter assay; series mostly up to 92.2 µM;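 also: luciferase reporter luminescence driven by ROR response element; % is scaled to controls: 0 for no effect and ±100 for the full control effect; nearly all actives have a fitted effect of over 60% in size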
Procedure, shortened: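 CHO cells with TET-inducible ROR-gamma and RORE-luciferase reporter, dosed then doxycycline-induced. After 16 h at 37C, One-Glo luminescence read; decreased signal indicates antagonism.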

[13] = qHTS assay for small molecule agonists of the antioxidant response element (ARE) signaling pathway measured by Nrf2-dependant transcriptional activity (AID 720636; active = well fitted curve in the direction sought with a large enough effect in the repeat runs; an effect the other way counts as inactive or inconclusive;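 also: HepG2 cells with an ARE-driven luciferase reporter; % of control where 0% means no effect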); conditions: ARE-luc HepG2, Nrf2 luciferase reporter, 16 h; series mostly up to 92.4 µM
Procedure, shortened: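 Cells: ARE-luc HepG2 with Nrf2-responsive luciferase. Medium contained 1% dialyzed FBS. Compound exposure lasted 16 hr at 37 C and 5% CO2, followed by ONE-Glo luciferase detection.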

[14] = qHTS assay for small molecule antagonists of the retinoid-related orphan receptor gamma (ROR-gamma) signaling pathway - cell viability counter screen (AID 720652; active = well fitted curve in the direction sought with a large enough effect in the repeat runs; an effect the other way counts as inactive or inconclusive;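 also: compound exposure lasted 16 hr before ATP read; % is scaled to controls: 0 for no effect and ±100 for the full control effect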); conditions: RORgamma reporter cell line viability counter screen; series mostly up to 92.2 µM
Procedure, shortened: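 CHO cells carrying TET-inducible ROR and RORE-luciferase reporter, plated 5 hr, then dosed with compound plus doxycycline. After 16 hr at 37 C, viability read as intracellular ATP by CellTiter-Glo luminescence.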

[15] = qHTS assay for small molecule activators of the human pregnane X receptor (PXR) signaling pathway (AID 720659; call rule not given here; also: 0% is about no effect); conditions: DPX-2 HepG2 CYP3A4-luciferase, 24 h; series mostly up to 92.3 µM
[16] = MultiTox-Fluor Cytotoxicity Assay - LYMP1-002 - Dead Cells (AID 960); conditions: LYMP1-002 lymphoblastoid cells, dead-cell protease fluorescence; series mostly up to 46.1 µM;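 also: 0% = DMSO and 100% = tetraoctylammonium bromide; nearly all actives have a fitted effect of over 60% in size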
Procedure, shortened: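 Human lymphoblastoid LYMP1-002 cells, 2500/well, treated 16 h at 37 C; dead-cell protease cleavage of bis-AAF-R110 read by fluorescence (485/520); normalized to DMSO and 15 uM tetraoctylammonium bromide; AC50 from Hill fit.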

[17] = qHTS assay for small molecule activators of the p53 signaling pathway (AID 651743; active = well fitted activation curve with a large enough effect in the signal ratio, not every such curve was filed as active; the % refers to the signal ratio; also: % of control where 0% means no effect); conditions: HCT-116 p53RE-bla, beta-lactamase FRET ratio, 16 h; activation: stronger effect = higher value
Procedure, shortened: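 Cell-based beta-lactamase reporter (p53 response elements, HCT-116 background). After a 5-hour preincubation, cells received compound for 16 hours at 37 C; substrate development ran 2 hours at room temperature.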

[18] = qHTS assay for small molecule activators of the nuclear factor-kappa B (NF-kB) signaling pathway (AID 651749; active = well fitted activation curve with a large enough effect in the signal ratio; the % refers to the signal ratio; also: % of control where 0% means no effect); conditions: NF-kB-bla ME-180 cells, beta-lactamase FRET ratio, 16 h; stronger effect = higher value
Procedure, shortened: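 Screening used 2,000 ME-180 reporter cells per well exposed to pinned compound (23 nL) or DMSO; after 16 hr at 37C, beta-lactamase expression under NF-kB control was assessed through FRET.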

[19] = target: Vitamin D3 receptor (Homo sapiens) (UniProt P11473); test: qHTS assay for small molecule agonists of vitamin D receptor signaling (AID 588543; calls by dose curve;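 also: 0% = DMSO basal and 100% = reference agonist control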); conditions: HEK293T VDR-UAS-bla, beta-lactamase ratio, 16 h; series mostly up to 76.8 µM
Procedure, shortened: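 qHTS in agonist mode: compound titrations stimulate a VDR-driven β-lactamase reporter in HEK293T cells over 16 h at 37 °C. Response normalized to 50 nM 1α,25-dihydroxyvitamin D3 = 100%, DMSO = 0%; Hill fitting gives EC50 and maximal response.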

[20] = qHTS assay for small molecule disruptors of the mitochondrial membrane potential - 1 hr assay (AID 651754; calls by dose curve; also: % is scaled to controls: 0 for no effect and ±100 for the full control effect; nearly all actives have a fitted effect of over 35% in size); conditions: series mostly up to 92.2 µM
Procedure, shortened: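 HepG2 cells, attached overnight, were exposed to compound for 1 hr at 37C, then stained 30 min with a potentiometric dye. Ratio of red aggregate (590nm) to green monomer (535nm) fluorescence reports membrane potential; collapse shifts signal toward green.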

Chain of Cytochrome P450 3A4 (Homo sapiens) (P08684 whole entry, looked up): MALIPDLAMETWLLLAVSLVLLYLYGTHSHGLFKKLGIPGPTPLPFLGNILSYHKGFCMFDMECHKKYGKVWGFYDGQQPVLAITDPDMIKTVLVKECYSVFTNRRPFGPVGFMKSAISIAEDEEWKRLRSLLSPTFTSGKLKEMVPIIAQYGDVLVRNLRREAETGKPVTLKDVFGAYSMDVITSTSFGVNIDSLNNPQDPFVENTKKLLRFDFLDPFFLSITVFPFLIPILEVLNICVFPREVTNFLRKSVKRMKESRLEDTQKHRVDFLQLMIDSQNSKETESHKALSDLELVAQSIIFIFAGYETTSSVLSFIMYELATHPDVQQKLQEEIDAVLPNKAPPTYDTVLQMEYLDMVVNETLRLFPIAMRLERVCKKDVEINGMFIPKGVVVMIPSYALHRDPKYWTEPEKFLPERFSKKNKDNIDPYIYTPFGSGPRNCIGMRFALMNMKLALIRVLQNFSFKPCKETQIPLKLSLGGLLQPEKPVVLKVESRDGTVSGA
Chain of Glucocorticoid receptor (Homo sapiens) (P04150 whole entry, looked up): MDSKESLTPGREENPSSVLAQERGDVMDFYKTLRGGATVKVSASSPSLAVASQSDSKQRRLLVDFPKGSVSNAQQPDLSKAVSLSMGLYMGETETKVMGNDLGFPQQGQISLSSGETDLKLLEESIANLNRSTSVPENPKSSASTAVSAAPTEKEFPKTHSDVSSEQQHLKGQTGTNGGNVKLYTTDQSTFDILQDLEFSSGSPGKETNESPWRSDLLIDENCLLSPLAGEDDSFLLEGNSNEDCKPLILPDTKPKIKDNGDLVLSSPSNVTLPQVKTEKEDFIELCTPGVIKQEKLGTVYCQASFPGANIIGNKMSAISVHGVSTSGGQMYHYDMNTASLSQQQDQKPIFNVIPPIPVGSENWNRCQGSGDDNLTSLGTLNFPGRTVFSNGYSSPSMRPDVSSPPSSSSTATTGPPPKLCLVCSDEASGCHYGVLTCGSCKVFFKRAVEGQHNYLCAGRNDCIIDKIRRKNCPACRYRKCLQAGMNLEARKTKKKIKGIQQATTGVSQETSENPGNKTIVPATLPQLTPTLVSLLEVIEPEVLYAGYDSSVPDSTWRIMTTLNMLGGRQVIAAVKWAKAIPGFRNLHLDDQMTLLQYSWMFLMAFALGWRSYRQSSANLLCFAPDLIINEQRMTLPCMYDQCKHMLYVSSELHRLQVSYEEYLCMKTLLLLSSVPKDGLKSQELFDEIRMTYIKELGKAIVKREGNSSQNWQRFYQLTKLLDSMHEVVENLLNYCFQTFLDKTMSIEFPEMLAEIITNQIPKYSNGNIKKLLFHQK
Chain of Nuclear receptor ROR-gamma (Homo sapiens) (P51449 whole entry, looked up): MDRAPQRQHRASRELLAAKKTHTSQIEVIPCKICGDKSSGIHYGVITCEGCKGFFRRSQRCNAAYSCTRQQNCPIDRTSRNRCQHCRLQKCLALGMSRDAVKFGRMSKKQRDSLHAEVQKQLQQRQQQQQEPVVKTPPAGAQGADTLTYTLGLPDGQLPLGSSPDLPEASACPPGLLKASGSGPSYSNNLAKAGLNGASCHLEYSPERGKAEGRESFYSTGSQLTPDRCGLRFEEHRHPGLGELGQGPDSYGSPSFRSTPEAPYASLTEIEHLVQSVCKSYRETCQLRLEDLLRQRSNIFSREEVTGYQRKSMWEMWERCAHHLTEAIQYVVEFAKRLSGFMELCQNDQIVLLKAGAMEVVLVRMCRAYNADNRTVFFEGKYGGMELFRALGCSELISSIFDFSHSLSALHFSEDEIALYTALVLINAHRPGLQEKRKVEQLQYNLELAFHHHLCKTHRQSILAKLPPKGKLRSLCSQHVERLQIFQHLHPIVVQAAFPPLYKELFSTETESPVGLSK
Chain of Voltage-gated inwardly rectifying potassium channel KCNH2 (Homo sapiens) (Q12809 whole entry, looked up): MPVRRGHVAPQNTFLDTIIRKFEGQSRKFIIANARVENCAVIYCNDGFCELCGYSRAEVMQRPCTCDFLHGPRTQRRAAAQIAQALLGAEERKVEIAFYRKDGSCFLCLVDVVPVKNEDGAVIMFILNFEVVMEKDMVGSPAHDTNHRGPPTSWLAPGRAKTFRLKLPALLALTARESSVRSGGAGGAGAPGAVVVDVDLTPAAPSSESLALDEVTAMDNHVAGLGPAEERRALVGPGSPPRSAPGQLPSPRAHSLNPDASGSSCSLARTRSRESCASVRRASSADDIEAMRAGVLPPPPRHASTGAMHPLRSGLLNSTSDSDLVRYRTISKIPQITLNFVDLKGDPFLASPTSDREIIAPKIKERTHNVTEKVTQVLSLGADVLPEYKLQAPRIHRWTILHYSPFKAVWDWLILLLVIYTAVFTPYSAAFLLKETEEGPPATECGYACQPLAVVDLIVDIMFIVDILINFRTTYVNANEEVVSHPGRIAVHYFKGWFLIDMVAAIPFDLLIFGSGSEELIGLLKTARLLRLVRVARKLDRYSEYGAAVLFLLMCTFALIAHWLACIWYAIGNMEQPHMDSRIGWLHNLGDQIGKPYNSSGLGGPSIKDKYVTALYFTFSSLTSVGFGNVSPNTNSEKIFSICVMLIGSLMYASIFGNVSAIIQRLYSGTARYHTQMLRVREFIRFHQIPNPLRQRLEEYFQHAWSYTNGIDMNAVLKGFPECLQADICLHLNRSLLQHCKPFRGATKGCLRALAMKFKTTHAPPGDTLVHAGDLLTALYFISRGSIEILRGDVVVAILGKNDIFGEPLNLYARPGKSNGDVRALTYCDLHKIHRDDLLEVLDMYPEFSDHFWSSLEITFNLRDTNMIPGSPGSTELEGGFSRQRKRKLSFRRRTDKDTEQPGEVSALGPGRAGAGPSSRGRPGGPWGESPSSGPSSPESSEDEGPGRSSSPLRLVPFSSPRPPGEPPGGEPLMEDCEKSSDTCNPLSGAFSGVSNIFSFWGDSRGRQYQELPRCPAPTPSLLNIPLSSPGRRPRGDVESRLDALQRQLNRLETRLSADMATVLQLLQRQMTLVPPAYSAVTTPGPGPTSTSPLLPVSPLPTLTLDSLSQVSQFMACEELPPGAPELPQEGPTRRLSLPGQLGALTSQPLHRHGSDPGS
Chain of Vitamin D3 receptor (Homo sapiens) (P11473 whole entry, looked up): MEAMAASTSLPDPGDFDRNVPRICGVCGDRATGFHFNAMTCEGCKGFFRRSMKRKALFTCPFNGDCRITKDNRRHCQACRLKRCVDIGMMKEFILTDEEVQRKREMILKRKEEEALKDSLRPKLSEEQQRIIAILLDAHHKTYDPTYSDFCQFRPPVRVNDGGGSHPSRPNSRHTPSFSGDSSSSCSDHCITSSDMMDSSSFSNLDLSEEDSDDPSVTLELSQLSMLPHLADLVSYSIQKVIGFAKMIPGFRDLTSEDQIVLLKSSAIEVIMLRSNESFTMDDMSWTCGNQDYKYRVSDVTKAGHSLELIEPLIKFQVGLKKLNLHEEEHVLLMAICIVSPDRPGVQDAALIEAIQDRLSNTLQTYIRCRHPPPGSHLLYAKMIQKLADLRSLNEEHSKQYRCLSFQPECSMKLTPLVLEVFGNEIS
Chain of Thyroid hormone receptor beta (Homo sapiens) (P10828 whole entry, looked up): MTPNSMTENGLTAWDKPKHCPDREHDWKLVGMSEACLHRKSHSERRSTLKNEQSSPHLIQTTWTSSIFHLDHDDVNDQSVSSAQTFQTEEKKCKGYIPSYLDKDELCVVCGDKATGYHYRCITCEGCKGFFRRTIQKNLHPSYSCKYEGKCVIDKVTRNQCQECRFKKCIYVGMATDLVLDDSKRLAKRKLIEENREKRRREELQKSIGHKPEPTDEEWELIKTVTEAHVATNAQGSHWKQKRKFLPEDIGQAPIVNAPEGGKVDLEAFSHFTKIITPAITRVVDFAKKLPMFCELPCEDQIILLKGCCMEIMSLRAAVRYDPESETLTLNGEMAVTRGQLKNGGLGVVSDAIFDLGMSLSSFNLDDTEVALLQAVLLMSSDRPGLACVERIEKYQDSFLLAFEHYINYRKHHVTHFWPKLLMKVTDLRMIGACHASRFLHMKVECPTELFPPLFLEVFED

C1CCCNCC1
-9.69%: max response [9]
inactive: Potency [1] > 92 µM | Potency [2] > 92 µM | Potency [3] > 92 µM | Potency [4] | Potency [5] | Potency [6] | Potency [7] | activation [8] 8.29% | Potency [10] | Potency [11] | Potency [12] | Potency [13] | Potency [14] | outcome [15]

CC(=O)OC(C(=O)c1ccccc1)c1ccccc1 (stereo not drawn)
-6.96%: max response [9]
inactive: Potency [1] > 92 µM | Potency [2] > 92 µM | Potency [3] > 92 µM | Potency [4] | Potency [5] | Potency [16] | Potency [6] | Potency [7] | activation [8] 8.92% | Potency [10] | Potency [11] | activation [17] -2.72% | activation [18] 0.305% | Potency [13] | Potency [14] | outcome [15]

C=CC(C)(O)CCCC(C)CCCC(C)CCCC(C)C (stereo not drawn)
inactive: Potency [2] > 92 µM | Potency [3] > 92 µM | Potency [4] | Potency [16] | Potency [6] | Potency [7] | activation [8] 1.44% | Potency [19] | Potency [10] | Potency [11] | activation [17] -2.56% | activation [18] -0.414% | Potency [13] | outcome [15]
-17.1%: max response [9]

CCCCC(CC)COP(=O)(OCC(CC)CCCC)OCC(CC)CCCC (stereo not drawn)
inactive: Potency [3] > 92 µM | Potency [4] | Potency [6] | Potency [7] | activation [8] -3.34% | Potency [19] | Potency [10] | Potency [11] | activation [17] -6.02% | activation [18] -0.649% | Potency [20] | Potency [12] | Potency [13] | Potency [14] | outcome [15]
-2.54%: max response [9]

Brc1cc(Br)c(Oc2cc(Br)c(Br)cc2Br)cc1Br
inactive: Potency [2] > 92 µM | Potency [3] > 92 µM | Potency [4] | Potency [5] | Potency [16] | Potency [6] | Potency [7] | Potency [10] | activation [18] 3.12% | Potency [20] | Potency [13] | Potency [14] | outcome [15]

Clc1nc2ccccc2nc1Cl
inactive: Potency [2] > 92 µM | Potency [3] > 92 µM | Potency [5] | Potency [16] | activation [8] 3.19% | Potency [19] | Potency [10] | Potency [11] | activation [18] -0.675% | Potency [20] | Potency [12]

Brc1cc(Oc2cc(Br)c(Br)c(Br)c2Br)c(Br)c(Br)c1Br
inactive: Potency [2] > 92 µM | Potency [3] > 92 µM | Potency [5] | Potency [16] | Potency [6] | Potency [7] | activation [8] -9.25% and -1.53% | Potency [10] | Potency [11] | activation [17] -8.15% and -4.88% | activation [18] 2.9% and 0.823% | Potency [20] | Potency [12] | Potency [13] | Potency [14]
21.6%: max response [9]
